# Screens (PubChem BioAssay)
# Hits are enriched below; roughly 4% of the tested compounds scored in any of these assays.
# TWEAK Fn14 block: blocks TWEAK-Fn14 interaction in a reporter cell assay; inhibition, % at 10 µM; AID 1159606; TWEAK-stimulated Fn14 reporter cells, luciferase luminescence, 8 h; 360,000 compounds, 2% hits; in the data active = inhibition above about 50%
# Peg3 promoter: Peg3 promoter activity inhibition | HeLa PEG-Prom luciferase reporter, luminescence, overnight | AID 588405 | 360,000 compounds, 1.7% hits | inhibition, % at 20 µM;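 active = inhibition of at least 50% at 20 µM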
# HIF-2a inh: blocks HIF-2a reporter activity | 786-0 RCC cells HIF-2a reporter, luciferase luminescence, overnight | inhibition, % at 18.8 µM | 360,000 compounds, 0.72% hits;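 active = inhibition of the luminescence signal of 40% or more relative to plate controls, in a single-dose primary screen at 18.75 µM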
# CF NFkB block: blocks PAF-induced NF-kB reporter in cystic fibrosis cells. KKLEB NF-kB-GFP reporter, GFP fluorescence overnight. inhibition, % at 5 µM. 360,000 compounds, 0.86% hits;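 active = at least 50% inhibition at 5 µM, scaled per plate between neutral and stimulator controls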;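 note: PAF is a Pseudomonas aeruginosa culture filtrate used as stimulus; plate controls were PAF-stimulated DMSO wells for no effect and unstimulated DMSO wells for full effect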
# TROY signal inh: inhibitors of TROY-dependent NF-kB signaling. AID 1347056. 360,000 compounds, 0.98% hits. inhibition, % at 10 µM. Q293 LMP1-TROYcd NF-kB luciferase reporter, 4 h;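 active = compounds whose plate-normalised and pattern-corrected inhibition of the luciferase reporter signal at the single screening dose is 50% or more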
# KKLEB cytotox: reduces viability of KKLEB cystic fibrosis airway cells | activity change (cytotoxicity), % at 5 µM | 360,000 compounds, 0.36% hits | KKLEB CF airway cells viability, ATPlite luminescence, overnight; active compounds read low; cells stimulated with P. aeruginosa culture filtrate | AID 602141;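 active = corrected activity change at or below -50% at 5 µM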
# Mdm2-MdmX confirm: Mdm2/MdmX (human) interaction inhibition, confirmed; shares compounds with HIF-2a inh; SaOS-2 split-luciferase Mdm2/MdmX complementation, luminescence; inhibition, % at 8 µM; 740 compounds, 99% hits; AID 504601;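 active = mean inhibition of the luminescence signal across two replicates at or above 26 percent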
# HIF-2a inh conf: HIF-2a inhibition, single concentration confirmation; shares compounds with HIF-2a inh; 786-0 RCC cells, HIF-2a luciferase reporter luminescence, overnight; 1,800 compounds, 56% hits; inhibition, % at 18.8 µM; AID 651580;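 active = mean inhibition across four replicates of at least 40 percent at the single tested concentration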
# HIF-1a counter: counter-screen for HIF-2a inhibitors: HIF-1a inhibition in MiaPaCa-2 cells | AID 651589 | shares compounds with HIF-2a inh | MiaPaCa-2 HIF-1a luciferase reporter, desferoxamine, overnight | inhibition, % at 18.8 µM | 1,800 compounds, 72% hits;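 active = mean inhibition of the reporter signal across four replicates at the single tested dose of 50% or more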
# * marks the source's active call; other numbers are inactive results; x = not tested or not shown.
SMILES,TWEAK Fn14 block,Peg3 promoter,HIF-2a inh,CF NFkB block,TROY signal inh,KKLEB cytotox,Mdm2-MdmX confirm,HIF-2a inh conf,HIF-1a counter
CN(C)CCn1c2ccccc2c2nc3ccc([N+](=O)[O-])cc3cc21,-71,-11,-70,-81,-116,1,102*,x,x
Cc1ccc(S(=O)(=O)NC(=O)N(C)C2CCCCC2)cc1,2,-3,26,-6,-6,-2,x,x,x
Nc1nc(Nc2ccccc2)nc2ccccc12,40,-202,-143,-5,-13,-22,x,x,x
O=C(COC(=O)c1ccc[nH]c1=O)Nc1ccc(N2CCCCC2)cc1,88*,29,91*,-1,56*,0,x,95*,74*
Cc1cc2ncn(/N=C/c3ccc4c(c3)OCO4)c2cc1C,-17,-100,-156,-6,-29,6,x,x,x
COc1ccc(N(C(=O)CCl)C(C(=O)NCCc2ccccc2)c2cccs2)cc1 (configuration not stated),60*,105*,96*,90*,-17,-92*,x,98*,107*
COC(=O)COc1ccc(-c2nccc(-c3ccc(Br)cc3)n2)cc1,7,2,41*,8,-1,1,x,43*,8
Cc1ccc(S(=O)(=O)ON2C(=O)c3ccccc3C2=O)c(C)c1,2,60*,72*,19,-23,-3,x,59*,-1
O=C(c1ccco1)N1CCN(C(c2ccccc2Cl)c2nnnn2Cc2ccco2)CC1 (configuration not stated),27,39,-1,1,-5,7,x,x,x
Cc1nc(N2CCN(C)CC2)c2sc(=S)n(-c3ccccc3)c2n1,-5,-37,-108,-11,-36,4,x,x,x
CC12CCC(O)CC1=CCC1C2CCC2(C)C1CCC21CCC(=O)O1 (configuration not stated),-7,8,-1,3,10,-6,x,x,x
CCc1ccc2nc(N(CCCN(C)C)C(=O)c3ccc(S(=O)(=O)N4CCc5ccccc5C4)cc3)sc2c1,-208,28,68*,67*,-87,-98*,x,27,47
CC(=O)c1cnc2n(c1=O)CCS2,-8,-6,1,28,1,1,x,x,x
O=C(/C=C/c1c(F)cccc1Cl)c1ccc(O)cc1,61*,-109,-98,20,-7,1,50*,x,x
Cc1nc2cc(-c3ccccc3)nn2c(C)c1CCC(=O)NC(C)c1ccc2c(c1)OCCO2 (configuration not stated),6,-36,66*,-12,-17,0,x,79*,45
Oc1c(C(c2ccccn2)N2CCCCC2)cc(Cl)c2cccnc12 (configuration not stated),10,23,13,-9,2,-9,x,x,x
NC(=O)CCS(=O)(=O)CCN1CCCCC1,-9,-2,24,1,-6,6,x,x,x
O=C1c2ccccc2C(=O)c2[nH]cnc21,-11,-7,17,-26,-8,2,x,x,x
C[C@@H]1CN([C@@H](C)CO)S(=O)(=O)c2ccc(Br)cc2O[C@H]1CN(C)Cc1ccc(-c2ccccc2)cc1,-3,50,11,24,9,-7,x,x,x
CCC(C)[C@H](N)C(=O)N[C@H]1CCC2C3CC=C4C[C@@H](O)CC[C@]4(C)C3CC[C@@]21C (some centres not stated),11,110*,86*,32,0,-67*,x,-1,50*
COc1cc(CNc2ccc(N3CCCC3)cc2)cc(Cl)c1OC,32,-26,-7,5,20,-4,x,x,x
CCOC(=O)COc1ccc(S(=O)(=O)N2CCN(c3ccccc3F)CC2)cc1,1,9,47*,6,6,5,x,13,-1
Cc1ccc(/C=C2\SC(=S)N(CCCC(=O)Nc3ccc(O)cc3)C2=O)cc1,8,-41,80*,1,-53,1,57*,x,x
Cc1ccc(C(=O)Cn2c(C(=O)/C=C/c3ccccc3)nc3ccccc32)cc1,18,44,48*,10,-4,-16,x,-4,60*
